# About 83,000 compounds went through this panel and 20% of them were active in at least one assay; those are over-represented in the sample as a whole.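 Treatment: one concentration, 48 hours, 96-well format. Scoring: percent growth, with anything below 10 considered active.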 Unmarked numbers belong to inactive results. Active and inactive are the calls of the source.
# How the values were obtained:
# Test in all cases: NCI-60 one-dose screen, 48 h (100 = growth as untreated, 0 = no growth, -100 = all killed)
# Conditions in all cases: 10 µM unless noted
# NCI-H23 lung = test system: NCI-H23 lung
# NCI-H226 lung = test system: NCI-H226 lung
# NCI-H322M lung = test system: NCI-H322M lung
# HOP-62 NSCLC = test system: HOP-62 NSCLC
# NCI-H460 lung = test system: NCI-H460 lung
# HOP-92 NSCLC = test system: HOP-92 NSCLC
# NCI-H522 lung = test system: NCI-H522 lung
# A549/ATCC NSCLC = test system: A549/ATCC NSCLC
# 786-0 renal = test system: 786-0 renal
# COLO 205 colon = test system: COLO 205 colon
Compound,growth (NCI-H23 lung),growth (NCI-H226 lung),growth (NCI-H322M lung),growth (HOP-62 NSCLC),growth (NCI-H460 lung),growth (HOP-92 NSCLC),growth (NCI-H522 lung),growth (A549/ATCC NSCLC),growth (786-0 renal),growth (COLO 205 colon)
Cc1ccc(NC(=O)c2ccc(CN3CCN(C)CC3)c(I)c2)cc1Oc1ccc(-c2[nH]nc3ncnc(N)c23)cc1,87.9%,91.8%,89.8%,105%,90.4%,83.4%,46.6%,66.1%,-74.7% (active),53%
CC1(C)CC[C@]2(C(=O)O)CC[C@]3(C)C(=CCC4[C@@]5(C)C[C@@H](O)[C@@H]6OC(c7cccc([N+](=O)[O-])c7)OC[C@@]6(C)C5CC[C@]43C)C2C1 (stereo not given in full),73.6%,77.2%,41.7%,65.2%,65.4%,69.1%,71.8%,37.1%,90.9%,53%
O=C1CSC(=O)N1Cc1cc2ccccc2nc1Cl,99.7%,102%,108%,101%,106%,94.5%,94.3%,99.6%,100%,109%
COc1ccc([C@H]2[C@H](O)C(=O)N2c2cc(OC)c(OC)c(OC)c2)cc1O,31.2%,19.6%,51.4%,18.9%,2.08% (active),-8.12% (active),-38% (active),19.8%,17.4%,-73% (active)
CC(=O)Oc1ccc(CCN2C(=O)CSC2=S)cc1,101%,89.4%,99.8%,111%,101%,53.7%,61.7%,106%,79.7%,115%
Cc1ccc(NC(=O)c2ccc(CN3CCN(C)CC3)c(C(F)(F)F)c2)cc1Oc1ccc(-c2[nH]nc3ncnc(N)c23)cc1,90.1%,78.4%,96.2%,99.4%,93.5%,103%,84.9%,78.6%,70.9%,52.5%
CS(=O)(=O)c1ccc2c(c1)c1c(n2S(=O)(=O)c2ccc(Cl)cc2)CCCC1,36.3%,53.6%,49.1%,38.5%,9.54% (active),32.7%,-44.5% (active),48.7%,40.4%,-36.3% (active)
CCOC(=O)C1=C(C)Nc2nc3ccccc3n2C1c1ccccc1 (stereo not given),97%,104%,104%,100%,74.7%,95.7%,93.3%,92.7%,95.4%,104%
CCCC(=O)NC(c1cccnc1)c1cc(Cl)c2cccnc2c1O (stereo not given),44.7%,48.9%,47.1%,32.2%,25.3%,-5.51% (active),16.8%,39.7%,50.9%,30.8%
Cc1nc(-c2cc3ccccc3c(N3CCN(C)CC3)n2)cs1,99.9%,101%,106%,98.1%,103%,61.1%,94%,97.7%,93.2%,88.5%
CCOC(=O)c1c(NC(=O)c2cccc(C(F)(F)F)c2)sc2c(CN3CCN(C)CC3)c(O)ccc12,53.4%,83.8%,8.01% (active),38.8%,-64.4% (active),30.7%,-14.4% (active),32%,-83.6% (active),-55.1% (active)
CCCCOc1ccc(S(=O)(=O)N2CCN(c3nccc(N4CCOCC4)n3)CC2)cc1,44.2%,58.3%,45.1%,88.9%,16%,14.3%,81%,28.9%,39.1%,77.3%
Oc1ccccc1-c1nnc(SCc2ccc(O)c3ncccc23)n1-c1ccccc1,17.4%,9% (active),21.9%,13.6%,3.98% (active),-4.85% (active),-6.01% (active),9.34% (active),20.1%,34.5%
CS(=O)c1nccc(-c2c(-c3ccc(F)c(OCc4ccccc4)c3)nc3sccn23)n1 (stereo not given),88.2%,96.3%,73.1%,103%,19.1%,51.8%,31.6%,100%,99.1%,106%
O=C1[C@H]2Cc3c([nH]c4ccccc34)[C@@H](c3c(Cl)cccc3Cl)N2C(=O)CN1C1CCN(Cc2ccccc2)CC1,104%,103%,101%,90.7%,8% (active),83.8%,38.2%,94.2%,-58.2% (active),101%
CC(=O)NC(C)(C)C(=O)N[C@@H](C)C(=O)NC(C)(C)C(=O)N[C@@H](C)C(=O)NC(C)(C)C(=O)N[C@@H](C)C(=O)N[C@@H](CCC(N)=O)C(=O)NC(C)(C)C(=O)N[C@H](C(=O)NC(C)(C)C(=O)NCC(=O)N[C@@H](CC(C)C)C(=O)NC(C)(C)C(=O)N1CCC[C@H]1C(=O)N[C@H](C(=O)NC(C)(C)C(=O)NC(C)(C)C(=O)N[C@@H](CCC(N)=O)C(=O)N[C@@H](CCC(N)=O)C(=O)N[C@H](CO)CC1CCCCC1)C(C)C)C(C)C,21.6% [5 µM],35% [5 µM],94.2% [5 µM],46.3% [5 µM],45.1% [5 µM],-13.3% [5 µM] (active),6.15% [5 µM] (active),48.1% [5 µM],78.6% [5 µM],-12% [5 µM] (active)
COc1ccc(NC(=O)Cn2cc(CN3C(=O)c4ccc([N+](=O)[O-])cc4C3=O)nn2)cc1,99.7%,96.4%,106%,107%,106%,85.6%,99.9%,102%,107%,122%
CCOC(=O)c1nn(-c2ccccc2)c(=O)c2c(N)c(C#N)c(-c3cccs3)cc12,69.4%,60%,91.4%,80.4%,92.9%,61.3%,83.8%,87.2%,41.4%,102%
O=C(Cn1cc(CN2C(=O)c3ccc([N+](=O)[O-])cc3C2=O)nn1)Nc1ccc(F)cc1Cl,98%,101%,100%,109%,106%,79.7%,93.1%,99.1%,93.9%,110%
CC[C@@](C)(NC(=O)C(C)(C)NC(=O)[C@@H](NC(=O)[C@@H]1CCCN1C(=O)C(C)(C)NC(=O)[C@H](CC(C)C)NC(=O)CNC(=O)C(C)(C)NC(=O)[C@@H](NC(=O)C(C)(C)NC(=O)[C@H](CCC(N)=O)NC(=O)[C@H](C)NC(=O)C(C)(C)NC(=O)[C@H](C)NC(=O)C(C)(C)NC(=O)[C@@H]1CCCN1C(=O)C(C)(C)NC(C)=O)C(C)C)C(C)C)C(=O)N[C@@H](CCC(N)=O)C(=O)N[C@@H](CCC(N)=O)C(=O)N[C@H](CO)Cc1ccccc1,14.9% [4.25 µM],61.3% [4.25 µM],58.4% [4.25 µM],51.9% [4.25 µM],39.4% [4.25 µM],-13.3% [4.25 µM] (active),-1.04% [4.25 µM] (active),50.1% [4.25 µM],77.2% [4.25 µM],-12.5% [4.25 µM] (active)
O=C(NCCCNc1cc(-c2cn(-c3ccccc3)nc2-c2cccc(O)c2)ccn1)Nc1cccc(C(F)(F)F)c1,58%,62%,54.2%,43.2%,28.7%,40.2%,46.9%,49%,-4.95% (active),3.19% (active)
COc1ccc(/C=N\NC(=O)c2ccc3nc(-c4ccc(Br)cc4)[nH]c3c2)cc1,24.5%,64.3%,66.2%,4.06% (active),-47.7% (active),-2.97% (active),74.6%,23.8%,12.8%,18.4%

# — PubChem BioAssay (NCI)
